An excerpt weighted towards active compounds, which were near 2.4% of everything screened.
D2 PAM-1 = positively modulates the human D2 dopamine receptor allosterically; P14416; HEK293 T-REx D2, calcium flux, EC20 dopamine potentiation; potentiation, % at 10 µM; actives 0.34% (n = 340,000); AID 485347;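 active = potentiation over 3 SD above the plate norm, cut at about 30% in these data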; note: 0% is about no effect
Target sequence (P14416 whole entry, looked up): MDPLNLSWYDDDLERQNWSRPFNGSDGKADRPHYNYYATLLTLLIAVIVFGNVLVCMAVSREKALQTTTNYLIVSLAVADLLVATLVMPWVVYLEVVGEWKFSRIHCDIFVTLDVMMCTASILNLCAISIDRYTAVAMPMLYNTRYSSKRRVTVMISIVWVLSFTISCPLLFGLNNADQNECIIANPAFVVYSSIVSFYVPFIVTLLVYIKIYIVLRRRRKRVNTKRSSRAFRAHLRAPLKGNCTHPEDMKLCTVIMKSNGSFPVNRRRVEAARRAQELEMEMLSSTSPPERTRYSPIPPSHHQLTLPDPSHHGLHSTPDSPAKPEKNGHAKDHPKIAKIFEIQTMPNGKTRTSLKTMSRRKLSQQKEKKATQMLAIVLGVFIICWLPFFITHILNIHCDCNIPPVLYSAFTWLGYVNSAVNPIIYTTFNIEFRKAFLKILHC
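Potentiation of an EC20 dopamine calcium response is measured in a force-coupled, tetracycline-inducible Hek293 Trex D2 line. Compound-only kinetic reads over 180 s flag agonists before dopamine addition.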
D2 ag-1 = agonists of human D2 dopamine receptor. AID 485358. activation, % at 2 µM. P14416. HEK293 T-REx D2 cells, calcium flux agonist mode. actives 0.53% (n = 340,000);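 active = activation over 3 SD above normal in the single-dose calcium agonist read, cut at about 30% in these data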; note: 0% is about no effect
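Tetracycline-induced HEK293 Trex cells with D2 receptor force-coupled to calcium signaling, plated overnight at 30 C and loaded with no-wash calcium dye. Calcium flux read kinetically for 180 s after compound addition; responses flag agonists.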
D2 antag = antagonists of human D2 dopamine receptor; P14416; HEK293 TREx D2 cells, calcium flux, dopamine EC80; inhibition, % at 10 µM; actives 2% (n = 340,000); AID 485344; in the data active = inhibition above about 30%; inactive = below that, where a call was filed; note: 0% is about no effect
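Calcium flux kinetic readout in an inducible HEK293 TREx D2 line plated overnight at 30 C. After 180 s compound exposure, an EC80 dopamine challenge follows with another 180 s kinetic read to detect antagonism.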
D2 PAM-2 = positive allosteric modulators of human D2 dopamine receptor; actives 0.23% (n = 360,000); DiscoveRx D2 beta-arrestin cells, luminescence, 90 min; 100% = 57 uM dopamine signal; P14416; potentiation, % (no concentration beside the values); in the data active = potentiation above about 50%
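PathHunter D2 cells, attached overnight at 37 deg C, received compound in DMSO plus dopamine at EC20 (50 nM final) for 90 min at 37 deg C. Beta-arrestin recruitment was read as luminescence after 1 h with detection reagent at ambient temperature.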
D2 ag-2 = activates the human D2 dopamine receptor; DiscoveRx PathHunter D2 beta-arrestin, luminescence, 90 min; 100% = 57 uM dopamine signal; activation, % (test concentration not listed); actives 0.084% (n = 360,000); AID 624465; in the data active = activation above about 40%
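DiscoveRx PathHunter D2 beta-arrestin cells (2,100/well) attached overnight, then compound-stimulated 90 min at 37 C in HBSS/10 mM HEPES/0.1% Tween-20 buffer; beta-galactosidase complementation read by luminescence after 1 h at ambient temperature. Dopamine 57 uM final (EC100) as control.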
* marks the source's active call; other numbers are inactive results; ? = inconclusive; . = not tested or not shown.

SMILES	D2 PAM-1	D2 ag-1	D2 antag	D2 PAM-2	D2 ag-2
CCOC(=O)C1(CCc2ccccc2)CCN(Cc2cccc3cnccc23)CC1	-7	2	-19	-10	0
COC(=O)C1=C(c2c(C)noc2C)C[C@@H]2CC[C@H]1N2C(=O)NCCO	-2	-1	0	-5	-1
Cc1cc(OCC(=O)N2CCN(CCc3ccccn3)CC2)cc(C)c1Cl	.	-2	.	.	.
O=C1CC(c2ccc(F)cc2)c2c(c3ccccc3oc2=O)O1 (centres undefined)	9	.	.	.	.
Oc1ccc(C[C@H]2NCCc3cc(O)c(O)cc32)cc1O	-37	5	85*	-22	7
COc1ccc(-n2nnnc2C(CCc2ccccc2)N2CCC(n3c(=O)[nH]c4ccccc43)CC2)cc1 (centres undefined)	.	.	.	27	?
C1=C(CCNCc2ccccc2)CCCC1	-13	0	39*	-8	-3
COc1ccc(NC(=O)CN2C(=O)C(C)N=C(c3ccccc3F)c3cc(Cl)ccc32)c(OC)c1 (centres undefined)	0	0	.	.	.
NS(=O)(=O)OC(CCc1ccccc1)C(Cl)(Cl)Cl (centres undefined)	7	2	38*	0	1
Cc1ccc(CN2C3CCCC2CC(NC(=O)Nc2cccc(F)c2)C3)cc1 (centres undefined)	-28	1	75*	-26	-2
CN1CCN(c2c[nH]c(=O)[nH]c2=O)CC1	13	1	36*	8	-1
COc1ccc(C)cc1NC(=O)c1cccn(Cc2cccc([N+](=O)[O-])c2)c1=O	-10	.	.	.	.
COC(=O)C1=C(c2ccc(-c3ccccc3)c(F)c2)C[C@@H]2CC[C@H]1N2C(=O)NC1Cc2ccccc2C1	-11	1	38*	-16	-8
Cc1nn(CC(C)C)c(Cl)c1C(=O)NC1CCCCC1	2	0	30*	22	-3
CSCCC(c1nnnn1Cc1ccccc1)N1CCC(n2c(=O)[nH]c3ccccc32)CC1 (centres undefined)	.	.	.	?	-1
O=C(CCCN1CCC2(CC1)C(=O)NCN2c1ccccc1)c1ccc(F)cc1	.	76*	71*	.	.
Cc1cc(OCC(=O)N2CCN(CCc3ccncc3)CC2)cc(C)c1Cl	-11	.	.	.	.
O=c1c2ccccc2nc(/C=C/c2ccccc2F)n1-c1cccc(O)c1	2	.	.	.	.
COc1ccc(C)cc1NC(=O)c1cccn(Cc2ccccc2Cl)c1=O	7	1	.	.	.
COc1cccc(CNCCc2c[nH]c3ccccc23)c1OC	-21	0	52*	-26	-3
CCN1CCN(Cc2cc(Br)ccc2O)CC1	-21	1	64*	-40	0
COc1ccccc1-n1c(-c2ccccc2)nc2ccccc2c1=O	-1	0	40*	-18	-4
Cc1ccc(-n2c(/C=C/c3ccccc3)nc3ccccc3c2=O)cc1Cl	7	0	.	.	.
CCc1ccc(-n2nc(C)c3c2NC(=O)CSC3c2ccc(OC)cc2OC)cc1 (centres undefined)	-19	-1	.	.	.
CC(C)Cc1nc2cccnc2n1C1CCNCC1	12	0	.	.	.
SMILES	D2 PAM-1	D2 ag-1	D2 antag	D2 PAM-2	D2 ag-2
CC(=O)NC1=C(N2CC2C)C(=O)C(NC(C)=O)=C(N2CC2C)C1=O (centres undefined)	.	.	.	95*	10
O=c1[nH]c2ccccc2n1C1CCN(C(CCc2ccccc2)c2nnnn2Cc2ccccc2)CC1 (centres undefined)	.	.	.	52*	13
CN1CCN(c2ccc(N)cc2Cl)CC1	-15	2	46*	-18	-1
CC(C)N1CCOC(c2ccc(O)c(O)c2)C1 (centres undefined)	.	.	.	60*	83*
CC1(C)CSC(=NCc2ccccc2)N1	-17	73*	56*	-8	-2
COc1ccccc1N1CCN(Cc2c(F)cccc2Cl)CC1	-29	4	-20	-42	-1
CSc1ccccc1C(=O)C1CCCN(Cc2ccn[nH]2)C1 (centres undefined)	-20	22	48*	-3	-1
N#Cc1cc2c(nc1SCC(=O)Nc1ccc(C(F)(F)F)cc1)C1CCN2CC1	-7	.	.	.	.
CC(C)[C@H]1C(=O)N2CCC[C@H]2[C@]2(O)O[C@](NC(=O)[C@@H]3C=C4c5cccc6[nH]cc(c56)C[C@H]4N(C)C3)(C(C)C)C(=O)N12	-31	84*	88*	66*	80*
CN1CCN(c2ccccc2N)CC1	-6	1	-12	-14	0
CCC(C)NC(=O)CCC(=O)OC1O[C@H]2OC3(C)CC[C@H]4[C@H](C)CCC(C1C)C24OO3 (some centres undefined)	7	0	-31	24	57*
O=C(COc1cc(Cl)ccc1Cl)Nc1ccc(Cl)cc1C(=O)c1ccccc1	-4	0	.	.	.
CN1CCN(c2nc(N)c(Br)c(Cl)n2)CC1	-17	1	69*	-54	-3
O=C(CNC(=O)c1ccc(Cl)cc1)Nc1ccc(Br)cc1C(=O)c1ccccc1	-21	-1	34*	-18	1
COc1c(C)cc(C(=O)C2CCCN(Cc3cccc(C)n3)C2)cc1C (centres undefined)	-6	38*	5	-16	-5
COc1ccc(C)cc1NC(=O)N(Cc1ccc2c(c1)OCO2)C1CCN(Cc2ccccc2)CC1	-7	0	.	.	.
CCc1ccc(-c2nn(Cc3ccccc3)cc2C=O)cc1	-4	1	35*	0	-7
Cn1c(=O)n(C)c2cc(CNCCc3ccccc3F)ccc21	-8	2	.	.	.
COc1ccccc1N1CCN(Cc2cccc(Br)c2)CC1	-25	-1	76*	-2	-4
CC(/C=C(\C)Nc1ccccc1)=Nc1ccccc1	37*	-1	-4	9	-4
C#CC1(O)CCC2C3CCC4=C/C(=N/OCC(=O)NCC(=O)NC(C(=O)O)C(C)C)CC[C@]4(C)C3CC[C@@]21C (some centres undefined)	-9	1	60*	-5	1
Oc1ccc(CC2CC3CCN2CC3)cc1O (centres undefined)	-1	30*	-6	-10	7
CCCCn1nnnc1C(C1CC1)N1CCC(n2c(=O)[nH]c3ccccc32)CC1 (centres undefined)	.	.	.	2	12
Cc1cc(NC(=O)c2cccn(Cc3cccc([N+](=O)[O-])c3)c2=O)no1	8	0	.	.	.
Fc1ccc2c(c1)nnn2C1CCN(Cc2ccccc2)CC1	-26	1	82*	-37	-3
Oc1cc2c(cc1O)[C@H]1c3ccccc3CN[C@@H]1CC2	-25	84*	92*	.	.
CC1=NN=C(c2ccc(N)cc2)c2cc3c(cc2C1)OCO3	-1	1	-1	28	70*

High-throughput results: PubChem, National Center for Advancing Translational Sciences (NCATS)
